Only some compounds are listed: those with a hit (about 2.4% of all), similar ones and a draw of the others.
STAT3 inh = STAT3 signaling inhibition; U3A cells, IL-6 STAT3-luciferase reporter, luminescence; host cell line lacks STAT1; inhibition, % at 5.5 µM; actives 0.89% (n = 190,000); AID 862;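 active means inhibition above the mean inhibition across all screened compounds plus 3 SD, cut at about 44% in these data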;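 further: 0% = DMSO only wells and 100% = 100 µM nifuroxazide control wells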
HSF1 inhib = HSF1 inhibition. NIH3T3-HGL HSE-luciferase, MG132-induced, luminescence 8 h; active compounds read low. actives 0.77% (n = 300,000). activity change, negative = inhibition, % at 7.5 µM (by protocol);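 active means more than half of replicate wells show activity change below -50%, luminescence cut by over half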;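 further: luciferase reports HSF-1 transcriptional activity via heat shock element; 0% = median of DMSO wells and -100% = zero luminescence signal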
STAT1 inh = inhibitors of IFN-gamma induced STAT1 signaling | NIH 3T3 STAT1-luciferase reporter, luminescence | inhibition, % at 5.5 µM | actives 0.35% (n = 200,000);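 active means inhibition above a set limit, the mean inhibition across all tested compounds plus 3 SD, cut at about 34% in these data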;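 further: 0% = IFN-gamma with DMSO and 100% = IFN-gamma with 300 µM nifuroxazide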
HSP90 refold inh = blocks HSP90-mediated luciferase refolding in reticulocyte lysate; actives 0.91% (n = 290,000); Rabbit reticulocyte lysate, luciferase refolding luminescence, 3 h; inhibition, % at 5.6 µM;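 active means inhibition above the screen-wide mean plus 3 SD, computed separately per campaign, cut at about 16% in these data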;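 further: 0% = DMSO wells and 100% = 60 µM geldanamycin wells; inhibitors lower the luminescence because luciferase stays unfolded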
TRAIL sens C8 = sensitizes caspase-8 expressing cells to TRAIL; NB7+C8 cells + TRAIL, ATPlite viability luminescence; inhibition (viability loss, TRAIL sensitization), % at 10 µM; actives 1% (n = 360,000); AID 624354;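 active means compounds causing at least 50% loss of cell viability in the single-dose screen, relative to plate controls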
PPC-1+TRAIL kill = compounds killing PPC-1 cancer cells with TRAIL present (potentiator screen, no TRAIL-free arm). AID 1443. PPC-1 cells + TRAIL, ATPLite viability luminescence. cell killing (% activity), % at 4 µM or 5 µM. actives 0.41% (n = 220,000);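 active means cell killing above 50% in the first pass at 4 µM, then a duplicate retest at 5 µM averaging 50% or more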;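 further: plate controls were cells with TRAIL plus DMSO for no effect and medium-only wells lacking cells for full effect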
PPC-1 tox = kills PPC-1 cells; shares compounds with PPC-1+TRAIL kill; PPC-1 viability, ATPlite luminescence, overnight; cytotoxicity, % at 5 µM; actives 50% (n = 1,200); AID 1447;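 active means reconfirmed compounds whose average cytotoxicity reaches 50% or more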;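 further: 0% = DMSO-treated cells and 100% = wells holding medium but no cells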
* = called active by the depositor; . = no result given.

SMILES	STAT3 inh	HSF1 inhib	STAT1 inh	HSP90 refold inh	TRAIL sens C8	PPC-1+TRAIL kill	PPC-1 tox
Nc1c(-c2ccccc2)cnc2cc(-c3ccccc3)nn12	34	12	-65	-2	65*	53*	60*
CCn1c(/C=C/c2cc[n+](C)cc2)nc2ccccc21	.	-3	.	0	15	.	.
Cc1ccc(-c2nc3cc(N)ccc3o2)c(C)c1	40	11	-59	4	58*	44	48
COc1ccc(/C=C/C(=O)Nc2ccccc2C(=O)O)cc1	51*	-39	39*	46*	86*	83*	83*
O=C1c2ccccc2[C@@H]2Cc3csc[n+]3[C@H]12	.	.	.	.	-1	.	.
CNc1cc(-c2cccc(C(=O)N3CCOCC3)c2)ncn1	.	.	.	.	3	.	.
O=C(Nc1cccc(Cl)c1)N1CCCC1	1	-6	-1	-1	-10	-9	.
C[C@H](O)CNC(=O)c1[nH]cnc1C(=O)N[C@@H](C)c1ccccc1	.	.	.	.	-12	.	.
O=c1[nH]c2cnn(-c3ccccc3)c2c(=O)n1O	.	.	.	.	-8	.	.
CCOc1ccccc1CNC(=O)Cn1ccc2cc(S(=O)(=O)N3CCCCCC3)ccc21	.	5	.	2	19	.	.
O=[N+]([O-])c1ccc(NN=CC2CCCCCC2)c([N+](=O)[O-])c1	.	.	.	.	3	.	.
C=CCC[C@@H](CCCCC)OC(=O)/C=C/[C@H](O)[C@@H](O)C[C@H](O)CC=C	.	.	.	.	10	.	.
Cc1ccccc1NC(=O)CN1CCN(Cc2ccccc2)CC1	.	-6	.	-1	-20	.	.
COC(=O)c1c(-c2ccc(N(C)C)cc2)oc2c1C(OC)CCC2 (stereo not given)	.	.	.	.	10	.	.
Clc1cccc(-c2cc3nc4c(c(N5CCOCC5)n3n2)CCCC4)c1	2	-6	-17	4	17	11	12
CC1(Oc2ccccc2-c2ccn[nH]2)CCN(Cc2ccc(OC(F)(F)F)cc2)C1 (stereo not given)	.	.	.	.	22	.	.
N=c1n(CCN2CCCC2)c2ccccc2n1CC(O)c1ccc(Cl)c(Cl)c1 (stereo not given)	5	5	-4	0	1	24	15
CC(C)NC(=O)c1ccc2c3n(nc2c1)-c1ccccc1CO3	.	-3	.	.	91*	90*	90*
CCOc1ccc(-c2cc(C(=O)O)c3ccccc3n2)cc1	28	11	9	8	83*	77*	77*
Cc1ccc(NCc2ccccc2F)cc1	7	7	2	7	-2	6	.
COc1ccc2[nH]c(C(=O)O)c(CCC(=O)O)c2c1	-2	1	0	-2	-9	1	14
COc1ccc(-c2ccc(SC)nn2)cc1	84*	-1	59*	43*	86*	77*	69*
CCc1c(C)sc(NC(=O)c2cc(CC(C)C)on2)c1C#N	21	4	-4	1	-3	2	-1
Cn1nc(-c2ccccn2)nc2c(=O)n(C)c(=O)nc1-2	.	-94*	.	87*	96*	30	36
CCC(CNc1cc(OC)cc2cccnc12)NC1CCCCC1 (stereo not given)	.	-76*	.	29*	26	-3	-16
SMILES	STAT3 inh	HSF1 inhib	STAT1 inh	HSP90 refold inh	TRAIL sens C8	PPC-1+TRAIL kill	PPC-1 tox
Cc1ccc(C(=O)Nc2ncc3c(Cl)cccc3n2)cc1	63*	-3	-15	2	83*	74*	67*
COc1ccc(OC)c(C(=O)COC(=O)c2ccccc2O)c1	-36	2	-8	1	13	23	.
Cc1cc2c(cc1C)-n1nnnc1C(N(C)CCc1ccccc1)C(=O)N2 (stereo not given)	.	.	.	.	-22	.	.
COC(=O)c1ccc(NC(=S)N2CCCC2)cc1	11	14	-5	-2	-8	15	.
O=C(Nc1nc2ccc(F)cc2s1)c1ccccn1	96*	60	70*	56*	.	60*	62*
CCc1ccc(Nc2nnc(SCC(=O)NCCN3C(=O)CSC3=O)s2)cc1	-11	19	-18	-3	58*	45	45
O=C(Nc1cc(C(F)(F)F)ccc1N1CCCCC1)C1=COCCO1	.	.	.	.	-6	.	.
COc1ccc2oc(C(=O)Nc3nc4ccccc4[nH]3)c(C)c2c1	.	26	.	5	69*	59*	54*
CCOC(=O)C1CCN(C(=O)/C=C/c2ccc(OC)cc2)CC1	-5	9	-19	5	9	4	.
O=c1[nH]c2ccccc2nc1C(Cl)c1ccccc1 (stereo not given)	10	4	2	4	.	1	4
Cc1ccc(Nc2nc(N)nc(CCl)n2)c(C)c1	.	-63*	.	0	96*	92*	92*
CC1C2NC(=O)N(Cc3ccccc3)C1(C)Oc1ccccc12 (stereo not given)	-5	.	4	-1	-16	-9	-1
CC(C)NC(=O)N1Cc2cc(C(=O)NC3CCCCC3)nc(-c3cccc(-c4cccnc4)c3)c2[C@@H]1CCO	.	.	.	.	8	.	.
Cc1ccc2nc(NC(=O)CN3C(=O)C4CC=CCC4C3=O)sc2c1 (stereo not given)	18	.	-18	-2	3	9	21
COc1ccccc1C(=O)Nc1ccc2c(c1)nc1n2CCSC1	4	.	-30	8	43	28	35
COc1ccccc1C(=O)NNC(=S)NC(=O)c1sc2ccccc2c1Cl	-19	-5	-2	4	10	4	.
COc1ccc(NC(=O)Nc2nc(C(N)Cc3ccc(C(F)(F)F)cc3)cs2)cc1 (stereo not given)	.	.	.	.	48	.	.
CCOC(=O)c1[nH]c2ccc(F)cc2c1NC(=O)C1=COCCO1	21	2	0	3	-4	-1	-7
